# Assay outcomes deposited in PubChem BioAssay by National Center for Advancing Translational Sciences (NCATS).
# This is a sample that favours compounds with a hit; in the whole collection about 2.3% have one here.
# Pol beta inh-1 – qHTS Assay for Inhibitors of DNA Polymerase Beta | actives 1.3% (n = 340,000) | Pol beta primer extension/strand displacement, fluorescence kinetic | Potency, µM (titrated, usually from 114 µM), actives largely listed as inhibitors
#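 Preincubation: enzyme (10 nM) with compound, 15 min, RT. Reaction: substrate added to 50 nM final. Reads: 0 and 10 min. Analysis: normalized, Hill fit.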
# Pol kappa inh-1 – qHTS for Inhibitors of Polymerase Kappa; Potency, µM (top dose mostly 107 µM), hits mostly inhibitors; purified Pol kappa, fluorescent DNA synthesis assay, 10 min; actives 0.53% (n = 400,000); DNA polymerase kappa (Homo sapiens), Q9UBT6; AID 588579, 2011
#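 First, compounds were pin-transferred onto 10 nM Pol kappa. After 15 min at room temperature, substrate was added to 50 nM final. Fluorescence was then measured kinetically at 0 and 10 min.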
# WRN helicase inh-1 – qHTS for Inhibitors of WRN Helicase; actives 0.46% (n = 360,000); AID 651768, 2012; Potency, µM (series often up to 114 µM), most hits filed as inhibitors; Bifunctional 3'-5' exonuclease/ATP-dependent helicase WRN (Homo sapiens), Q14191; WRN helicase unwinding, fluorescent forked duplex, kinetic; further: nearly all actives have a fitted effect of over 55% in size
#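 WRN at 20 nM final was preincubated with compound for 15 min at room temperature; reaction started with 100 nM forked duplex oligonucleotide carrying fluorophore and quencher plus 2 mM ATP (final). Unwinding followed kinetically by red fluorescence (ex 525/em 598 nm).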
# Pol iota inh – qHTS for Inhibitors of Polymerase Iota. DNA polymerase iota (Homo sapiens), Q9UNA4. Pol iota fluorescent replication assay, 10 min. Potency, µM (series often up to 115 µM), hits mostly inhibitors. actives 1% (n = 390,000). AID 588590, 2011
#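 Pol iota at 10 nM preincubated 15 min with compounds at room temperature; reaction started with fluorescent substrate, 50 nM final. Fluorescence read kinetically at 0 and 10 min; buffer-only wells as negative control.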
# Pol eta inh-1 – qHTS for Inhibitors of Polymerase Eta; DNA polymerase eta (Homo sapiens), Q9Y253; recombinant Pol eta, fluorescent DNA replication assay; Potency, µM (top dose mostly 114 µM), usual class: inhibitors; actives 1.2% (n = 390,000); AID 588591, 2011
# Target sequence (Q9Y253 whole entry, looked up): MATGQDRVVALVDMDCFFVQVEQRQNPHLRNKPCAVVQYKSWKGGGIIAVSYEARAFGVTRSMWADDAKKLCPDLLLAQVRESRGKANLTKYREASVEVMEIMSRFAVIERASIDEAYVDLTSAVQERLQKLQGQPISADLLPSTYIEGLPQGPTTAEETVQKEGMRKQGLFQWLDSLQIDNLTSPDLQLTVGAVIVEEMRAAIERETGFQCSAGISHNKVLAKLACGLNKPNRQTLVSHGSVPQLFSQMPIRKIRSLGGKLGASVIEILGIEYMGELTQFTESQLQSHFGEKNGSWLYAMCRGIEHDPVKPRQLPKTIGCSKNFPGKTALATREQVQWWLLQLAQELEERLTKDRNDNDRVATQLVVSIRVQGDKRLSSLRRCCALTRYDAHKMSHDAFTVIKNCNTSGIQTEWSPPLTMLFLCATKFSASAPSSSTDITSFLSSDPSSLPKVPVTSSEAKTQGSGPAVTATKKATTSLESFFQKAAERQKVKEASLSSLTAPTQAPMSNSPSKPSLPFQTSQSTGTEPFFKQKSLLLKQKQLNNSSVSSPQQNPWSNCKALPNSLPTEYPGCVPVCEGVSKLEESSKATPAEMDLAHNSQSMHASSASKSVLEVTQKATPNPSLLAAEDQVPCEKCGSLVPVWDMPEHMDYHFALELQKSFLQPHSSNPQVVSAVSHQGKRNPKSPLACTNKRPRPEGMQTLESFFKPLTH
#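 Fluorescent replication assay: 50 nM final substrate added after a 15 min room-temperature compound preincubation with 10 nM enzyme. Signal taken at 0 min and again at 10 min.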
# Pol beta inh-2 – Inhibitors of DNA Polymerase Beta: Hit validation; Potency, µM, usual class: inhibitors; Pol beta primer extension/strand displacement, fluorescence kinetic; actives 87% (n = 250); shares compounds with Pol beta inh-1; calls by dose curve
# Klenow inh – Inhibitors of DNA Polymerase Beta: Hit Validation in Klenow Fragment Assay. shares compounds with Pol beta inh-1. Klenow exo- polymerase counter-screen, fluorescent DNA substrate. activity change, negative = inhibition, % at 57.1 µM. 250 tested, under 10 active. AID 540300, 2011
# HIV RT inh – Inhibitors of DNA Polymerase Beta: Hit Validation in HIV-RT Assay. shares compounds with Pol beta inh-1. HIV-1 RT polymerase activity, counter-screen. activity % (negative = inhibition, positive = activation), % at 57.1 µM. 250 tested, under 10 active
# POLB valid – Inhibitors of DNA Polymerase Beta: Hit Validation in Radiolabeled Extension Assay; shares compounds with Pol beta inh-1; radiolabeled primer extension gel assay, phosphorimager; inhibition, % at 10 µM; actives 91% (n = 110);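 active means inhibition at 10 µM of 30% or more; inconclusive means no clear call, values can overlap the other calls; inactive means inhibition at 10 µM under 30%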
# Pol iota confirm – qHTS for Inhibitors of Polymerase Iota: Confirmatory Assay for Cherry-picked Compounds; shares compounds with Pol kappa inh-1; Pol iota primer extension, TAMRA/BHQ fluorescence; Potency, µM, usual class: inhibitors; actives 77% (n = 1,500); AID 720496, 2013
# Pol kappa inh-2 – qHTS for Inhibitors of Polymerase Kappa: Confirmatory Assay for Cherry-picked Compounds | actives 76% (n = 920) | purified Pol-kappa, fluorescent strand-displacement substrate | Potency, µM, actives largely listed as inhibitors | shares compounds with Pol eta inh-1
# Pol eta inh-2 – qHTS for Inhibitors of Polymerase Eta: Confirmatory Assay for Cherry-picked Compounds | shares compounds with Pol eta inh-1 | Pol eta primer extension, TAMRA/BHQ fluorescence, 10 min | Potency, µM, actives largely listed as inhibitors | actives 64% (n = 2,600)
# WRN helicase inh-2 – qHTS for Inhibitors of WRN Helicase: Confirmatory Assay for Cherry-picked Compounds | shares compounds with WRN helicase inh-1 | WRN helicase DNA unwinding, fluorescence kinetic | Potency, µM (titrated, usually from 57.1 µM), hits mostly inhibitors | actives 63% (n = 610) | AID 720497, 2013; further: nearly all actives have a fitted effect of over 65% in size
# TO DNA binding – qHTS for Inhibitors of WRN Helicase: Thiazole Orange DNA Binding Counterscreen | shares compounds with WRN helicase inh-1 | thiazole orange DNA binding displacement, fluorescence | Potency, µM (titrated, usually from 57.1 µM), actives largely listed as inhibitors | actives 10% (n = 610);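 further: drop in dye fluorescence marks compound binding to DNA; nearly all actives have a fitted effect of over 60% in size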
# BLM helicase inh – qHTS for Inhibitors of WRN Helicase: BLM Helicase Counterscreen for WRN Inhibitors. shares compounds with WRN helicase inh-1. Recombinant BLM helicase DNA unwinding, red fluorescence. Potency, µM (series often up to 57.1 µM), most hits filed as inhibitors. actives 60% (n = 610); further: nearly all actives have a fitted effect of over 60% in size
# Numbers stand for hits; n = inactive; u = inconclusive; x = no result shown; [ ] = dose if it differs, or a comment. Unless noted, the call rests on the fitted dose curve; in most records, active means well fitted curve in the direction sought with a large enough effect; inconclusive means small, poorly fitted or top-dose-only effect, or another doubt; inactive means no such curve, though single readings can be large; an effect the other way counts as inactive or inconclusive.
SMILES,Pol beta inh-1,Pol kappa inh-1,WRN helicase inh-1,Pol iota inh,Pol eta inh-1,Pol beta inh-2,Klenow inh,HIV RT inh,Pol iota confirm,Pol eta inh-2,WRN helicase inh-2,TO DNA binding,BLM helicase inh,others
CCn1c(CSc2nc3ccccc3s2)nnc1SCC(=O)c1ccc(O)c(O)c1,4.5µM,u,u,35µM,u,2,n,u,38,u,1.4µM,27µM,u,
Cc1sc2c3ccsc3ccc2[n+]1C,n,n,u,n,n,x,x,x,x,x,n,n,u,
CC1CC=CC2C1C(=O)N(Cc1ccccc1)C2c1ccc2ccccc2c1Br (centres undefined),x,n,x,u,x,x,x,x,x,x,x,x,x,
CCc1nnc(NC(=O)c2cc(-c3ccco3)nc3ccccc23)s1,8.9µM,25µM,35µM,1.3µM,16µM,20,n,n,u,76,u,24µM,1.9µM,
O=C(CC1Sc2ccccc2NC1=O)Nc1cccc(C(=O)O)c1 (centres undefined),20µM,35µM,n,50µM,6.3µM,28,n,n,42,7.6,x,x,x,POLB valid=n
Cc1c2cnn(CC(=O)Nc3c(F)c(F)cc(F)c3F)c(=O)c2c(C)n1Cc1ccccc1F,6.3µM,45µM,u,18µM,40µM,6.3,n,n,30,60,19µM,n,3.8µM,
Cc1nc2cc(-c3ccsc3-n3c(C)ccc3C)[nH]n2c(=O)c1Cl,10µM,u,u,u,25µM,28,n,n,x,30,x,x,x,POLB valid=74;Pol kappa inh-2=30
Cn1c(SCC(=O)Nc2cccc(C(=O)O)c2)nnc1-c1cc2cc(Br)ccc2o1,u,n,n[11.6 µM],u,u,x,x,x,u,u,x,x,x,
CC(=O)Nc1sc2c(c1-c1nc3ccccc3s1)CNC2,x,x,x,x,x,x,x,x,x,u,x,x,x,
CCOc1ccc(NC(=O)N2CCN(S(=O)(=O)c3ccc4c(ccn4C)c3)CC2)cc1,n,n,x,n,n,x,x,x,x,x,x,x,x,
